SENP8 block-1 – SENP8 protease inhibition; Q96LD8; purified SENP8, Z-RLRGG-aminoluciferin cleavage, luminescence; inhibition, % at 10 µM; actives 1.2% (n = 330,000); AID 2540; in the data active = inhibition above about 50%
Target sequence (Q96LD8 whole entry, looked up): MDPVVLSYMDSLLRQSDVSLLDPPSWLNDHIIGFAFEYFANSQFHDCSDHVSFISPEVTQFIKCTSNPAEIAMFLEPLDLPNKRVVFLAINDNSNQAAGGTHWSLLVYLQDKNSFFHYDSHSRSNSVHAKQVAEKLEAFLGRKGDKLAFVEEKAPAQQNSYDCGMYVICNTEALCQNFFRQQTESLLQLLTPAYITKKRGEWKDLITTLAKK
SENP8 block-2 – SENP8 (human) protease inhibition | recombinant SENP8, Nedd8 substrate fluorescence | actives 0.64% (n = 360,000) | AID 602440 | inhibition, % at 20 µM | Q96LD8; in the data active = inhibition mostly above about 40%, no sharp cut-off; inactive = mostly below about 27%
SENP7 inh – blocks the human protease SENP7 | actives 1.5% (n = 330,000) | inhibition, % at 5 µM | recombinant SENP7, Z-RLRGG-aminoluciferin luminescence, 40 min | Q9BQF6;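 active = inhibition above about 50% at the single test dose, limit read from the data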;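 note: plate controls were DMSO with enzyme for no effect and no enzyme buffer wells for full effect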
SENP6 inh – inhibitors of human SENP6 protease. AID 2599. Recombinant SENP6 catalytic domain, aminoluciferin luminescence. actives 1.8% (n = 330,000). Q9GZR1. inhibition, % at 10 µM;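 active = inhibition above about 50% at the single tested dose, limit read from the data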;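 note: plate controls were DMSO wells with enzyme for no effect and DMSO wells lacking enzyme for full effect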
Platelet DG rel – platelet dense granule release activity. human platelet-rich plasma, SFLLRN dense granule ATP release, luminescence. inhibition, %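 (compounds screened at 7.5 µM in platelet-rich plasma)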. actives 0.22% (n = 300,000);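 active = mean replicate score, as percent of positive control, at or above 50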
HSP90 inh – inhibitors of HSP90 luciferase refolding in rabbit reticulocyte lysate; inhibition, % at 5.6 µM; actives 0.91% (n = 290,000); luciferase refolding luminescence, 3 h;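 active = inhibition above the screen-wide mean plus 3 SD, computed separately per campaign, cut at about 16% in these data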;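 note: 0% = DMSO wells and 100% = 60 µM geldanamycin wells; inhibitors lower the luminescence because luciferase stays unfolded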
HSP90 inh confirm – confirmation of HSP90 inhibitors; shares compounds with HSP90 inh; rabbit reticulocyte lysate, luciferase refolding luminescence, 3 h; inhibition, % at 5.9 µM; actives 64% (n = 2,300); in the data active = inhibition above about 18%;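 note: 0% = vehicle wells and 100% = reference inhibitor wells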
luciferase ctr – blocks native firefly luciferase in HSP90 counter-screen | shares compounds with HSP90 inh | actives 48% (n = 2,300) | inhibition, % at 5.9 µM | purified native firefly luciferase, luminescence;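 active = inhibition above the mean inhibition of all tested sample wells plus 3 SD, cut at about 10% in these data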;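 note: 0% = DMSO with luciferase and 100% = wells lacking luciferase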
Target sequence (P08659 whole entry, looked up): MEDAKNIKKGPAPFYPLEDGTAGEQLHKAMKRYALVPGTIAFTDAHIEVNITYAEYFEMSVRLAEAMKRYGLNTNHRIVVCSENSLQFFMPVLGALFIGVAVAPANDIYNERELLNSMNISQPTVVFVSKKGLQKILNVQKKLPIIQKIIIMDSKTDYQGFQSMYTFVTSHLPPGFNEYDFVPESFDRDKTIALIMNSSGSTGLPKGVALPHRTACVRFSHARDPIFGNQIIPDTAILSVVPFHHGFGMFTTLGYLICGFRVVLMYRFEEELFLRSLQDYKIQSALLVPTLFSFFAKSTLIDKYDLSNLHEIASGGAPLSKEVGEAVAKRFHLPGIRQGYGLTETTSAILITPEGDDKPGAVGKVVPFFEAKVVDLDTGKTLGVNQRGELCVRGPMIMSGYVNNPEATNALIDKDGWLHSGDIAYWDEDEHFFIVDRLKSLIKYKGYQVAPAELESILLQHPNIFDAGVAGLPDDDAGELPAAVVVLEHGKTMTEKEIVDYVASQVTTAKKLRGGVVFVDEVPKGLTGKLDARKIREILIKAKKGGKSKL
Numbers without * were called inactive; i = inactive; / = no result given. Most compounds without a hit are left out; they make up all but 2.8% or so of the library.

SMILES | SENP8 block-1 | SENP8 block-2 | SENP7 inh | SENP6 inh | Platelet DG rel | HSP90 inh | HSP90 inh confirm | luciferase ctr
CC(=O)NCCC(=O)Nc1cc(S(=O)(=O)N2CCOCC2)ccc1Oc1ccccc1 | 2.7 | 1.3 | -4.2 | -4.6 | 2.5 | -2.9 | / | /
COc1ccccc1C#Cc1ccc2c(=O)c3ccccc3n(C)c2c1 | -3.6 | i | -11.6 | 7.2 | -5.6 | 24.2* | 5.5 | -11.3
Cc1nc(NC(=O)/C=C/c2ccccc2)sc1C(=O)Nc1ccccc1Cl | -7.2 | -338.4 | -7.2 | -0.3 | 9.4 | 27.1* | 54.3* | -19.2
Cc1cc(-c2ccccc2)n2ncc(-c3ccccc3)c2n1 | -6.9 | 21.9 | 23.6 | 29.2 | 0.6 | 22.2* | 61.1* | 55.5*
CN(C)CCCn1c(N)c(C#N)c2nc3ccccc3nc21 | 11.8 | -382.3 | 36.7 | 37.3 | 1.4 | 46.8* | -7.5 | -10.1
CCCCNC(=O)C(CC)(ONc1ccccc1C(F)(F)F)c1ccccc1 (stereo unspecified) | 10.6 | 16.6 | 10.8 | 15.6 | / | / | / | /
COC(=O)c1ccc(CNC(=O)CNC(=O)c2sc3ccccc3c2Cl)cc1 | 4.9 | -1.3 | 2.4 | -4.5 | 12.7 | / | / | /
Cc1ccc(S(=O)(=O)/N=C2/C=C(Sc3ncn[nH]3)C(=O)c3ccccc32)cc1 | / | -11.5 | / | / | / | 89.3* | 37.8* | 44.9*
O=C(O)CSc1nnc(Cn2nnc3ccccc32)n1CCc1ccccc1 | -4.8 | -4.5 | -13.3 | -13.2 | 3.0 | 25.3* | -7.6 | -4.9
NC(=S)NCc1cccnc1 | -2.9 | 7.2 | -4.7 | -3.6 | 0.7 | 4.8 | / | /
Cc1oc2cc3c(C(=O)N4CCCCC4)c(C)oc3cc2c1C(=O)N1CCCCC1 | -4.6 | -1.5 | 6.6 | 13.4 | -7.0 | 74.0* | 68.4* | 33.3*
CCOc1cccc(/C=C/c2ccc3cccc(O)c3n2)c1OC | -1.5 | -70.4 | 0.1 | 32.8 | -5.8 | 0.2 | / | /
O=C(CCc1ccccc1)NC(=S)Nc1cccc(C(=O)O)c1 | -2.1 | 7.4 | 9.9 | -9.4 | -7.9 | 32.5* | 41.5* | 23.0*
Cc1cc(/C=N/NC(=O)c2cccc(N(C)C)c2)c(C)n1-c1cc(C(=O)O)cc(C(=O)O)c1 | 3.0 | -325.2 | 5.8 | -0.9 | 0.8 | 4.6 | / | /
CCc1ccc(OCc2ccc(C(=O)OC)o2)cc1 | 41.4 | 10.1 | 0.1 | 39.2 | -2.2 | 56.1* | 74.9* | -14.5
Cc1ccc(-c2onc3ccc(C(=O)/C=C/N(C)C)cc23)cc1 | 5.8 | -20.6 | -2.6 | 7.0 | -4.0 | 60.5* | -9.2 | -21.1
CCOC(=O)c1oc2ccc(S(=O)(=O)N3CCC(C)CC3)cc2c1C | -2.0 | 5.1 | -1.7 | 11.5 | 9.5 | 21.5* | -1.7 | -9.2
OC[C@@H]1CN(Cc2ccncc2)C[C@H](n2cnc3c(NCc4ccncc4)ncnc32)O1 | / | -5.2 | / | / | / | / | / | /
CCCc1ccc(OCc2ccc(C(=O)N3CCSCC3)o2)cc1 | 5.7 | 7.0 | 3.3 | -15.9 | 1.4 | 51.7* | 55.4* | 7.7
CC1=NN(c2ccc([N+](=O)[O-])cc2)C(c2ccccc2)C1 (stereo unspecified) | -2.9 | 20.0 | 6.6 | -0.8 | -0.7 | -0.8 | / | /
CCn1c(SCC(=O)Nc2nccs2)nnc1-c1ccccc1 | 3.4 | 11.8 | 8.5 | -11.6 | 0.6 | -0.3 | / | /
CCCc1nc2c(=O)n(C)c(=O)nc-2n(C)n1 | / | 120.4* | / | / | / | 75.1* | 83.0* | 85.4*
C=CCOc1c(CNc2cccc(C(=O)O)c2)cccc1OC | 8.3 | -411.3 | -17.2 | 11.8 | 2.1 | 45.4* | 52.9* | -17.7
O=C(COc1ccc(Cl)cc1Cl)NC(=O)N1CCCCC1 | -19.2 | 20.2 | -11.8 | 15.6 | 2.5 | 27.6* | 37.5* | 31.3*
CCCCc1cc(=O)oc2cc(OCC(=O)Nc3cccnc3)c(Cl)cc12 | -4.3 | -105.6 | -6.9 | -11.0 | 2.3 | -0.3 | / | /
SMILES | SENP8 block-1 | SENP8 block-2 | SENP7 inh | SENP6 inh | Platelet DG rel | HSP90 inh | HSP90 inh confirm | luciferase ctr
COc1ccc(C(=O)N/N=C/c2ccccn2)cc1OC | -12.2 | 7.4 | -8.6 | 24.1 | 1.0 | 3.7 | / | /
Cc1ccc(NC(=O)C2CCN(c3ncnc4c3nc3n4CCCCC3)CC2)nc1 | 3.5 | -16.9 | -0.2 | 10.8 | 6.1 | 34.1* | -10.1 | -22.4
Cc1c(NC(=O)c2ccc(-c3ccccc3)cc2)cccc1C(=O)O | 92.5* | 27.9 | 96.0* | 98.6* | 16.3 | 75.4* | 80.7* | 63.1*
Cc1ccc(C(=O)Nc2ccc3c(c2)OCO3)cc1NC(=O)c1ccco1 | -0.7 | 3.8 | 10.4 | -11.1 | -1.1 | 0.4 | / | /
CCN(CC)c1ccc(C2C(C(=O)OC(C)C)C(=O)CC(C)(O)C2C(=O)OC(C)C)cc1 (stereo unspecified) | 0.6 | 16.4 | 10.2 | 1.9 | 0.6 | 31.6* | 2.3 | -1.7
COc1ccccc1NC(=O)c1csc2c1CCCC2 | 5.4 | -58.8 | 2.8 | -4.0 | -10.6 | -0.3 | / | /
COC(=O)c1ccc(N=NNc2ccccc2)cc1 | -12.1 | 23.6 | -1.0 | -5.8 | 2.0 | 28.4* | 46.8* | -11.5
CNC(=S)N/N=C/c1ccc(-c2ccc(C(=O)O)cc2)o1 | -6.0 | -448.6 | 0.5 | -0.4 | 45.8 | 33.9* | 36.8* | -2.3
O=C(NCc1ccccc1Cl)c1[nH]c(C(F)(F)F)nc1-c1ccccc1 | / | 21.8 | / | / | / | / | / | /
C=CCOc1ccccc1CNc1ccc2c(c1)OCCO2 | 19.0 | -379.4 | 1.7 | 33.2 | 9.0 | 66.6* | 73.4* | 69.5*
CC1C(=O)Nc2ccccc2N1C(=O)C1CC1 (stereo unspecified) | 4.8 | 37.5 | 4.1 | 6.8 | -16.7 | 6.3 | / | /
COc1ccc(C(=O)CSc2ccccc2C(=O)O)cc1 | 15.8 | 16.7 | 18.4 | 42.7 | 5.3 | 31.8* | 32.4* | -6.6
C[C@H](O)CNC(=O)c1[nH]cnc1C(=O)Nc1ccc(CNC(=O)OC(C)(C)C)cc1 | / | 9.6 | / | / | / | / | / | /
C=CCSc1nc2c(N)ncnc2n1C1OC(CO)C(O)C1O (stereo unspecified) | / | 8.1 | / | / | / | / | / | /
O=C(Nc1ccc(C(=O)NCCCN2CCN(c3ccc(F)cc3)CC2)cc1)C1=CSCCO1 | 7.2 | 2.8 | 4.6 | 6.8 | 1.9 | 29.6* | -2.6 | -6.3
C=CCNC(=O)c1ccccc1NC(=O)C1CC(=O)N(C(C)C)C1 (stereo unspecified) | -5.3 | 5.4 | 2.6 | -17.7 | 11.1 | 3.5 | / | /
S=C(Nc1cccnc1)Nc1ccccc1Br | -3.5 | 20.0 | -0.5 | 6.1 | -4.9 | 25.5* | -9.8 | -10.5

Source: PubChem BioAssay (several laboratories)
